Measured values reported in PubChem BioAssay (NCI).
About 83,000 compounds went through this panel and 20% of them were active in at least one assay; those are over-represented in the sample as a whole.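 Cells were grown in 96-well plates and exposed to the test compound at a single concentration for 48 hours; results are reported as percent growth, with values below 10 considered active.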 Active and inactive are the calls of the source.

Assays:
Test in all cases: NCI-60 one-dose screen, 48 h (100 = growth as untreated, 0 = no growth, -100 = all killed)
Conditions in all cases: 10 µM
SR leukemia = test system: SR leukemia
RPMI-8226 leukemia = test system: RPMI-8226 leukemia
OVCAR-8 ovarian = test system: OVCAR-8 ovarian
OVCAR-5 ovarian = test system: OVCAR-5 ovarian
OVCAR-4 ovarian = test system: OVCAR-4 ovarian
SK-OV-3 ovarian = test system: SK-OV-3 ovarian
IGROV1 ovarian = test system: IGROV1 ovarian
OVCAR-3 ovarian = test system: OVCAR-3 ovarian
HS 578T breast = test system: HS 578T breast
NCI/ADR-RES ovarian = test system: NCI/ADR-RES ovarian
T-47D breast = test system: T-47D breast
BT-549 breast = test system: BT-549 breast
MDA-MB-435 melanoma = test system: MDA-MB-435 melanoma
SW-620 colon = test system: SW-620 colon
MCF7 breast = test system: MCF7 breast
HCT-116 colon = test system: HCT-116 colon
HCC-2998 colon = test system: HCC-2998 colon
KM12 colon = test system: KM12 colon

Measured: growth

C=C[C@]1(C)C=C2C(=O)[C@@]3(O)OC(=O)[C@@]4(CCCC(C)(C)[C@H]34)[C@@]2(O)CC1
inactive: SK-OV-3 ovarian 38.4%
active: SR leukemia -11% | RPMI-8226 leukemia -25.4% | OVCAR-8 ovarian -56.8% | OVCAR-5 ovarian -71.7% | OVCAR-4 ovarian -74.4% | IGROV1 ovarian -92.8% | OVCAR-3 ovarian -90.4% | HS 578T breast 0.722% | NCI/ADR-RES ovarian -6.84% | T-47D breast -52.8% | BT-549 breast -93.7% | MDA-MB-435 melanoma -90.6% | SW-620 colon -42% | MCF7 breast 0.55% | HCT-116 colon -93.4% | HCC-2998 colon -91.3% | KM12 colon 8.33%

COc1cc(C2c3cc4c(cc3C(O)C(CO)C2CO)OCO4)cc(OC)c1OC (stereo unspecified)
active: SR leukemia 6.26% | OVCAR-3 ovarian -44.5% | HS 578T breast -8.11% | MDA-MB-435 melanoma -53.1%
inactive: RPMI-8226 leukemia 30.1% | OVCAR-8 ovarian 30% | OVCAR-5 ovarian 50.9% | OVCAR-4 ovarian 51% | SK-OV-3 ovarian 15.9% | IGROV1 ovarian 13.9% | NCI/ADR-RES ovarian 79.2% | T-47D breast 45.7% | BT-549 breast 58.7% | SW-620 colon 19.6% | MCF7 breast 17.5% | HCT-116 colon 23.1% | HCC-2998 colon 40.9% | KM12 colon 16.1%

O=C(CCCC(=O)N/N=C/c1cc(Cl)ccc1O)N/N=C\c1cc(Cl)ccc1O
active: SR leukemia 1.74%
inactive: RPMI-8226 leukemia 27.3% | OVCAR-8 ovarian 20.3% | OVCAR-5 ovarian 67.4% | OVCAR-4 ovarian 22.1% | SK-OV-3 ovarian 13.9% | IGROV1 ovarian 31.2% | OVCAR-3 ovarian 35.5% | HS 578T breast 68.4% | NCI/ADR-RES ovarian 14.1% | T-47D breast 24.1% | BT-549 breast 29.2% | MDA-MB-435 melanoma 45.1% | SW-620 colon 30.9% | MCF7 breast 14.3% | HCT-116 colon 24.7% | HCC-2998 colon 29.2% | KM12 colon 27.8%

COc1ccc(C2C=C(c3ccc(Cl)c(Cl)c3)N=C3SC(C)=CN32)cc1OC (stereo unspecified)
inactive: SR leukemia 61.9% | RPMI-8226 leukemia 38.4% | OVCAR-8 ovarian 68.7% | OVCAR-5 ovarian 97.1% | OVCAR-4 ovarian 72.9% | SK-OV-3 ovarian 109% | IGROV1 ovarian 72.2% | OVCAR-3 ovarian 60.9% | HS 578T breast 90.8% | NCI/ADR-RES ovarian 79.4% | T-47D breast 64% | BT-549 breast 89.1% | MDA-MB-435 melanoma 69.4% | SW-620 colon 85.7% | MCF7 breast 72.8% | HCT-116 colon 48.8% | HCC-2998 colon 77.8% | KM12 colon 57%

COc1ccc(-c2nnc(N3CCN(C(=O)CN4CCN(c5ccc(Cl)cc5)CC4)CC3)nc2-c2ccc(OC)cc2)cc1
inactive: SR leukemia 54.2% | OVCAR-8 ovarian 66.1% | OVCAR-5 ovarian 114% | OVCAR-4 ovarian 61.5% | SK-OV-3 ovarian 102% | IGROV1 ovarian 62.7% | OVCAR-3 ovarian 73.1% | HS 578T breast 72.2% | NCI/ADR-RES ovarian 81.8% | T-47D breast 38.2% | BT-549 breast 59% | MDA-MB-435 melanoma 68% | SW-620 colon 69.3% | MCF7 breast 37.1% | HCT-116 colon 34.1% | HCC-2998 colon 75.2% | KM12 colon 50.5%
active: RPMI-8226 leukemia -44.9%

CC(=O)O[C@H]1CC[C@@]2(C)[C@@H](CC[C@@H]3[C@@H]2CC[C@]2(C)C=C(C=O)C[C@@H]32)C1
inactive: OVCAR-8 ovarian 24.9% | OVCAR-5 ovarian 71.8% | OVCAR-4 ovarian 70.4% | SK-OV-3 ovarian 113% | IGROV1 ovarian 60.2% | OVCAR-3 ovarian 57.8% | HS 578T breast 105% | NCI/ADR-RES ovarian 70.5% | T-47D breast 33.6% | BT-549 breast 68.5% | MDA-MB-435 melanoma 57.8% | SW-620 colon 30.1% | HCC-2998 colon 92.5% | KM12 colon 107%
active: SR leukemia 2.16% | RPMI-8226 leukemia 8.64% | MCF7 breast 7.05% | HCT-116 colon -19.3%

COc1ccc(Nc2nc(NCc3ccccc3)c3ccccc3n2)cc1
active: OVCAR-8 ovarian 6.75% | OVCAR-4 ovarian -37.2% | HS 578T breast -3.28%
inactive: SR leukemia 45.2% | RPMI-8226 leukemia 75.9% | OVCAR-5 ovarian 78.7% | SK-OV-3 ovarian 13.4% | IGROV1 ovarian 42.5% | OVCAR-3 ovarian 14.8% | NCI/ADR-RES ovarian 39.7% | T-47D breast 45.6% | BT-549 breast 82.9% | MDA-MB-435 melanoma 84.2% | SW-620 colon 68.2% | MCF7 breast 67.4% | HCT-116 colon 29.8% | HCC-2998 colon 91.5% | KM12 colon 80.7%

CCOCC[P+](c1ccccc1)(c1ccccc1)c1ccccc1
inactive: SR leukemia 21.4% | OVCAR-8 ovarian 46.5% | OVCAR-5 ovarian 76.2% | OVCAR-4 ovarian 36.4% | SK-OV-3 ovarian 60.3% | IGROV1 ovarian 46.9% | OVCAR-3 ovarian 33.8% | HS 578T breast 79.1% | NCI/ADR-RES ovarian 100% | T-47D breast 18% | BT-549 breast 36.9% | MDA-MB-435 melanoma 28.8% | SW-620 colon 60% | MCF7 breast 31.1% | HCT-116 colon 38.1% | HCC-2998 colon 31.7% | KM12 colon 25.8%
active: RPMI-8226 leukemia 1.2%

O=C(Nc1cccc(F)c1)Nc1cccc(Cl)c1
inactive: SR leukemia 49.9% | RPMI-8226 leukemia 66.6% | OVCAR-8 ovarian 78.6% | OVCAR-5 ovarian 94.9% | OVCAR-4 ovarian 87.2% | SK-OV-3 ovarian 114% | IGROV1 ovarian 111% | OVCAR-3 ovarian 14.4% | HS 578T breast 97.3% | NCI/ADR-RES ovarian 89.1% | T-47D breast 76.5% | BT-549 breast 104% | MDA-MB-435 melanoma 89.9% | SW-620 colon 74% | MCF7 breast 87.8% | HCT-116 colon 92.3% | HCC-2998 colon 89.9% | KM12 colon 47.6%

CCOC(=O)C1=C(Nc2ccc(OC)cc2)C(N)=NC1=N
active: SR leukemia 4.05% | MDA-MB-435 melanoma -43.1%
inactive: RPMI-8226 leukemia 24.7% | OVCAR-8 ovarian 54.5% | OVCAR-5 ovarian 65.6% | OVCAR-4 ovarian 59.8% | SK-OV-3 ovarian 34.1% | IGROV1 ovarian 65% | OVCAR-3 ovarian 17% | HS 578T breast 48.5% | NCI/ADR-RES ovarian 28.4% | T-47D breast 47.5% | BT-549 breast 56.2% | SW-620 colon 25.2% | MCF7 breast 13.7% | HCT-116 colon 34.5% | HCC-2998 colon 81% | KM12 colon 30.2%

C=CCn1ccc(=O)nc1SC
inactive: SR leukemia 112% | RPMI-8226 leukemia 108% | OVCAR-8 ovarian 100% | OVCAR-5 ovarian 109% | OVCAR-4 ovarian 106% | SK-OV-3 ovarian 105% | IGROV1 ovarian 120% | OVCAR-3 ovarian 113% | HS 578T breast 106% | NCI/ADR-RES ovarian 104% | T-47D breast 97.2% | BT-549 breast 105% | MDA-MB-435 melanoma 108% | SW-620 colon 103% | MCF7 breast 100% | HCT-116 colon 112% | HCC-2998 colon 103% | KM12 colon 104%

NC(=O)C1CCCN(Cc2c[nH]c3ccccc23)C1 (stereo unspecified)
inactive: SR leukemia 96.9% | RPMI-8226 leukemia 105% | OVCAR-8 ovarian 98.3% | OVCAR-5 ovarian 99.8% | OVCAR-4 ovarian 108% | SK-OV-3 ovarian 100% | IGROV1 ovarian 102% | OVCAR-3 ovarian 104% | HS 578T breast 96.6% | NCI/ADR-RES ovarian 94.8% | T-47D breast 92.8% | BT-549 breast 105% | MDA-MB-435 melanoma 108% | SW-620 colon 99.5% | MCF7 breast 101% | HCT-116 colon 103% | HCC-2998 colon 100% | KM12 colon 102%

N#Cc1cnc2ccc(NCc3cnc[nH]3)cc2c1Nc1ccc(F)c(Cl)c1
inactive: SR leukemia 66.1% | RPMI-8226 leukemia 83.2% | OVCAR-8 ovarian 46.6% | OVCAR-5 ovarian 82.7% | OVCAR-4 ovarian 42.9% | SK-OV-3 ovarian 39.9% | IGROV1 ovarian 22.4% | OVCAR-3 ovarian 49.7% | HS 578T breast 90.9% | NCI/ADR-RES ovarian 98.7% | T-47D breast 57.2% | BT-549 breast 74.2% | MDA-MB-435 melanoma 92.4% | SW-620 colon 71.7% | MCF7 breast 91.9% | HCT-116 colon 56.1% | HCC-2998 colon 91.4% | KM12 colon 84.2%

CC(C)C[C@H](NC(=O)Cn1ccc(Nc2ccccc2)cc1=O)B(O)O
inactive: OVCAR-8 ovarian 54.4% | OVCAR-5 ovarian 33.9% | OVCAR-4 ovarian 47.5% | SK-OV-3 ovarian 51.7% | IGROV1 ovarian 53.4% | HS 578T breast 28.9% | NCI/ADR-RES ovarian 111% | SW-620 colon 15% | MCF7 breast 28.2% | KM12 colon 36.1%
active: SR leukemia 4.14% | RPMI-8226 leukemia 1.74% | OVCAR-3 ovarian -45.4% | T-47D breast -4.25% | BT-549 breast 9.01% | MDA-MB-435 melanoma -85.4% | HCT-116 colon -6.59% | HCC-2998 colon 9.37%

CCCCn1c(=O)[nH]c2c(c1=O)C(c1ccc(Cl)cc1)c1c([nH]c(=O)n(CCCC)c1=O)N2
inactive: SR leukemia 106% | RPMI-8226 leukemia 104% | OVCAR-8 ovarian 99.5% | OVCAR-5 ovarian 99.5% | OVCAR-4 ovarian 102% | SK-OV-3 ovarian 94.7% | IGROV1 ovarian 102% | OVCAR-3 ovarian 115% | HS 578T breast 106% | NCI/ADR-RES ovarian 98.6% | T-47D breast 73.3% | BT-549 breast 100% | MDA-MB-435 melanoma 103% | SW-620 colon 101% | MCF7 breast 88.2% | HCT-116 colon 96.6% | HCC-2998 colon 103% | KM12 colon 102%

COc1cccc(-c2nnc(COc3ccc(-c4nc5ccc(C)cc5[nH]4)cc3OC)o2)c1
active: SR leukemia -25.7% | RPMI-8226 leukemia -12.2%
inactive: OVCAR-8 ovarian 46.9% | OVCAR-5 ovarian 103% | OVCAR-4 ovarian 54.4% | SK-OV-3 ovarian 101% | IGROV1 ovarian 85.1% | OVCAR-3 ovarian 77.4% | HS 578T breast 31.1% | NCI/ADR-RES ovarian 76.8% | T-47D breast 50.7% | BT-549 breast 92.7% | MDA-MB-435 melanoma 41.6% | SW-620 colon 64.5% | MCF7 breast 18.5% | HCT-116 colon 29.4% | HCC-2998 colon 88.6% | KM12 colon 39.7%

O=C(NC1CCN(Cc2ccccc2)CC1)c1cc(-c2ccncc2)nc2ccc(Cl)cc12
inactive: RPMI-8226 leukemia 21.9% | OVCAR-8 ovarian 18.4% | OVCAR-5 ovarian 75.3% | OVCAR-4 ovarian 27.6% | SK-OV-3 ovarian 53.1% | IGROV1 ovarian 32.3% | OVCAR-3 ovarian 15.5% | HS 578T breast 59.9% | NCI/ADR-RES ovarian 11.2% | T-47D breast 29.8% | BT-549 breast 35.4% | MDA-MB-435 melanoma 28% | SW-620 colon 23.5% | MCF7 breast 17.7% | HCC-2998 colon 44.4% | KM12 colon 26.1%
active: SR leukemia 8.12% | HCT-116 colon 9.97%
